For seven compounds, growth results are on record in PubChem BioAssay (NCI).

This is part of a sample that, as a whole, favours compounds with a hit. Of some 83,000 tested, about 20% had one in any assay.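 Method: cells in 96-well plates; compound added at one concentration; 48 h incubation; percent growth measured; values under 10 scored active.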 Values without a mark were called inactive. Activity calls are given as the source filed them.

Assay in all cases: NCI-60 one-dose screen, 48 h (100 = growth as untreated, 0 = no growth, -100 = all killed)
Details in all cases: 10 µM unless noted

For assay [1], the system named is NCI-H23 lung.
For assay [2], the system named is NCI-H226 lung.
Assay [3] concerns NCI-H322M lung.
In assay [4] the test system is HOP-62 NSCLC.
Assay [5] has as its system NCI-H460 lung.
Assay [6] relates to HOP-92 NSCLC.
Assay [7] deals with NCI-H522 lung.
Assay [8] has as its system A549/ATCC NSCLC.
Assay [9] has as its system 786-0 renal.
The subject of assay [10] is COLO 205 colon.
Assay [11] has as its system DU-145 prostate.
Assay [12] relates to K-562 leukemia.
In assay [13] the test system is MALME-3M melanoma.
For assay [14], the system named is MDA-MB-231 breast.
For assay [15], the system named is RXF 393 renal.
Assay [16] concerns SF-268 CNS.
Assay [17] deals with SF-295 CNS.
Assay [18] has as its system SF-539 CNS.
In assay [19] the test system is UACC-257 melanoma.
Assay [20] has as its system M14 melanoma.

In the case of `CCC(=C(c1ccc(OCCN2CCCCC2)cc1)c1ccc(OCCN2CCCCC2)cc1)c1ccc(Cl)cc1`, the growth is -81% (active) in assay [1]; -66.4% (active) in [2]; -99% (active) in [3]; -73.7% (active) in assay [4]; -80.5% (active) in [5]; -83.6% (active) in assay [6]. For the same compound, the growth in assay [7] was -69.7% (active); in assay [8] it was -72.2% (active); in assay [9], -88.8% (active); in assay [10], -66.3% (active); in assay [11], -89.8% (active); in assay [12], -37% (active). Besides, the growth in assay [13] was -83.4% (active); in [14], -90.1% (active); in assay [15], -81.4% (active); in [16] it was -72.1% (active); in [17] it was -89.7% (active); in assay [18] it was -97.3% (active). Also, the values for the growth in [19] and in assay [20] were -76.9% (active) and -83.1% (active), respectively.

With `Cc1cc(=O)oc2cc(OCc3nn4c(Nc5nc6ccccc6s5)c(-c5ccccc5)nc4s3)ccc12`, the growth in assay [1] was 83.3%; in [2], 92.2%; in [3], 90.7%; in assay [4], 90.2%; in [5], 83.8%; in assay [6], 77.1%. Moreover, the growth in assay [7] was 76.6%; in assay [8], 94.4%; in assay [9], 103%; in assay [10] it was 104%; in assay [11], 97.7%; in [12], -59.3% (active). In addition, the growth in assay [13] was 93.7%; in assay [14], 83.1%; in assay [15], 102%; in [16], 86.1%; in assay [17], 90.2%; in assay [18] it was 96.1%. Also, the growth in assay [19] was 93.9%; in assay [20] it was 100%.

For the compound `Cn1cc(-c2ccc3nc(-c4ccc(CC(=O)ONc5cc(C(C)(C)C)on5)cc4)cnc3c2)cn1`, the growth in assay [1] was 43.7%; in assay [2] it was 43.2%; in assay [3] it was 22.8%; in assay [4], 37.1%; in assay [5], 25.2%; in assay [6] it was 30.3%. For the same compound, the growth in [7] is 39.4%; in [8], 31.1%; in [9], 23.1%; in assay [10] it was 51.3%; in assay [11], 35.1%; in [12], 10.3%. In addition, the growth was 22.4% in assay [13]; 39.1% in assay [14]; 28.8% in assay [15]; 33.5% in assay [16]; 38.1% in [17]; 17% in [18]. Also, the growth in [19] was 39.8%; in assay [20] it was 18.7%.

In the case of `Nc1nc2ccc(-c3nc4ccc5[nH]ncc5c4c4c3CCCC4)cc2s1`, the growth in assay [1] was 100%; in assay [2], 112%; in assay [3] it was 101%; in assay [4], 101%; in assay [5] it was 107%; in [6], 106%. Also, the growth in assay [7] was 86.8%; in [8], 91.8%; in assay [9], 108%; in assay [10], 106%; in assay [11] it was 111%; in [12], 94.9%. In addition, the growth in [13] was 94.5%; in assay [14] it was 106%; in assay [15], 109%; in assay [16], 98.8%; in [17], 108%; in assay [18], 106%. For the same compound, the growth in assay [19] is 88.1%; in assay [20] it was 101%.

For the compound `NC(=O)C(=O)c1ccccc1NC=O`, the growth in [1] is 92.1%; in [2], 97.3%; in [3], 95.3%; in assay [4] it was 86.9%; in assay [5] it was 103%; in [6], 83.2%. In addition, the growth in [7] was 88.9%; in [8], 99.7%; in assay [9], 110%; in [10], 118%; in [11] it was 106%; in assay [12], 92.3%. The growth is 96.8% in [13]; 97.7% in [14]; 110% in assay [15]; 97.2% in [16]; 104% in [17]; 102% in [18]. For the same compound, the growth in assay [19] was 98.7%; in assay [20], 92.7%.

Take `COc1ccc(CNc2c3ccccc3nc3ccccc23)cc1`: the growth is 38.8% in assay [1]; 51.4% in assay [2]; 47.1% in assay [3]; 53.9% in assay [4]; 9.69% (active) in assay [5]; 24.6% in assay [6]. Further, the growth in [7] was 53%; in assay [8], 28.9%; in [9], 32.4%; in assay [10], 11.6%; in assay [11] it was 48%; in assay [12], 6.97% (active). Further, the growth was 40% in assay [13]; 47.4% in assay [14]; 27.6% in assay [15]; 63.4% in [16]; 39.1% in assay [17]; 27.5% in assay [18]. Besides, the values for the growth in assay [19] and in assay [20] were 52.3% and 37.1%, respectively.

`CCOc1ccc(NC(=O)CSc2oc(-c3ccccc3)nc2S(=O)(=O)c2ccc(C)cc2)cc1`: the growth in assay [1] was 67.4%; in assay [2] it was -18.8% (active); in [3], 61.1%; in assay [4] it was 53.9%; in [5], 35.9%; in [6], 46.4%. In addition, the growth in assay [7] is 83.8%; in assay [8], 41.1%; in assay [9] it was 66.1%; in assay [10], 81.8%; in [11], 67.3%; in [12], 53%. The growth was 81% in assay [13]; 32.2% in assay [14]; 62.1% in assay [15]; 54.1% in assay [16]; 48.1% in assay [17]; 17.8% in assay [18]. Also, the growth in assay [19] is 72%; in assay [20], 71%.
